This is an account of results in PubChem BioAssay AID1259415 (National Center for Advancing Translational Sciences (NCATS), 2018).

“And” between values parts separate entries of the source, which are not always exact repeats. Equal entries are not always repeated. Screen size: about 410,000 compounds; about 18,000 (4.4%) were called active. Not shown: some 7% with an inconclusive outcome. This is one part of a sample in which actives are shown more often than they occur. A number with no mark means an inactive call. No stated cut-off is given here; in the data, active means activity change below about -60%; inconclusive means no clear call, values can overlap the other calls; inactive means above about -39%.
On the % scale 0 is the no-effect control and ±100 the full control effect.

The nature of this assay: qHTS Assay for inhibitors of the human cytomegalovirus (HCMV). Conditions: HFF cells, HCMV-luciferase reporter, 72 h; at 57.5 µM; stronger effect = lower value. The text has this:
NCGC Assay Overview: Infection with human cytomegalovirus (HCMV) continues to pose significant threats for pregnant women and immunocompromised hosts. HCMV causes serious morbidity and mortality in transplant recipients, and congenital HCMV is the leading infectious cause of mental retardation and deafness in children. In the 1990s, the annual costs associated with the disease burden of congenital CMV were estimated at around $2 billion. A HCMV vaccine is not available yet and HCMV therapies result in intolerable side effects and emergence of drug resistant viruses. […] Towards this goal we have developed and characterized a luciferase HCMV reporter that was initially used in 96 well plates and then optimized to 1536-well plates for utilization in screening of the MLSMR collection, the NGCG diversity collection and the NCGC Pharmaceutical Collection of approved and investigational drugs.
NCGC Assay Protocol Summary:
This is a cell-based assay for HCMV inhibition in HFFs cells. The screening used 2 compound doses and the HCMV-luciferase at MOI of 1 PFU/cell. Cells were treated and infected with HCMV. At 72 h post infection cell lysates were collected and luciferase activity was determined using the Glomax-Multi + Detection System (Promega, Madison, WI). Data were normalized to the controls for basal activity (buffer only) and known HCMV inhibitors Salinmoycin.
1536-well assay protocol for the assay:
(1) Add 3 ul CMV/HFF cell culture. 1000 cells/well in DMEM nirmal media.
(2) Incubate 16 hr at 37C.
(3) Add 23 nl control compound, 10uM of Salinomycin.
(4) Add 23 nl compounds in DMSO solution.
(5) Add 3 ul CMV suspension. Final 1 puf/ul, Virus stock 2000pfu/ul
(6) Incubate 72 hrs at 37C.
(7) Add 4 ul OneGlo Luc Reagent.
(8) Incubate 5 min at room temperature.
For `C=CCN(c1ccc(C(=O)Nc2cc(C)cc(C)c2)cc1)S(C)(=O)=O`, the activity change, negative = inhibition is -28.7%. The value for `CC(C)(C)OC(=O)N1CCC(c2c(C(=O)N3CCc4ccccc4C3)cnn2-c2ccc(F)cc2)CC1` was 6.95%; that for `Cn1c(C(=O)NCCCN2CCN(c3cccc(Cl)c3)CC2)cc2c(=O)n(C)c3ccccc3c21` was -68.6% (active); that for `CN(Cc1ccccc1)C(=O)c1cn(C)c2ccc(S(=O)(=O)N3CCCCC3)cc2c1=O` was -4.78%. Take `CCc1ccc(CCC(=O)Nc2ccc(S(N)(=O)=O)cc2)o1`: the activity change, negative = inhibition is -16.8%. With `CCN(CC)c1ccc(NC(=O)Cn2nc3c(cc2=O)CCCC3)c(C)c1`, the activity change, negative = inhibition is -12.7%. The value for `COC(=O)c1ccc(NC(=O)c2cccc3c2C(=O)N(C2CCCCC2)C3)cc1` was 12.9%. Under `CCOC(=O)[C@]12Cc3ccccc3[C@H]1N(C1CCCCC1)C(=O)c1cc(OC)ccc12` stands -101% (active); under `COc1ccccc1Oc1ccc(S(=O)(=O)Nc2cccnc2)cc1`, -79.4% (active).

Consider `C=CCNCCCCOc1ccccc1`, for which the activity change, negative = inhibition is 16.3%. Under `CC1C(c2ccccc2)=[N+]([O-])C2(CCCC2)N1O` (stereo not given) stands 21.7%. Under `COc1ccc(Br)cc1CNC(=O)c1cc(=O)[nH]c2ccc(S(=O)(=O)N3CCCC3)cc12` stands 37.6%.

On to `CCC(C)(C)NC(=O)CN(C(=O)C(=O)Nc1ccc2c(c1)OCCO2)C(C)(C)CC`, for which the activity change, negative = inhibition was 21.3%. In the case of `COc1ccccc1CC(=O)Nc1ccc(S(=O)(=O)N2CCCC2)cc1`, the activity change, negative = inhibition was -14.7%. Under `COc1cc(NC(=O)c2cc(C3CC3)nc3c2c(C)nn3-c2ccccc2)cc(OC)c1` stands -30%. The value for `COc1ccc(OC)c(NC(=O)CN2CCCN(Cc3cc(C)ccc3C)S2(=O)=O)c1` was 0%; that for `CCOC(=O)c1[nH]c(C)c(CCC(=O)N2CCN(c3ccccc3)CC2)c1C` was -11%; that for `CCCCCn1c(CCCNC(=O)c2ccccc2OC)nc2ccccc21` was -34.7%. Turning to `Cc1ccc(C)c(S(=O)(=O)c2nnn3c2nc(N2CCOCC2)c2sccc23)c1`, the activity change, negative = inhibition was 28.6%. As to `c1coc(CNc2ncnc3ccccc23)c1`, the activity change, negative = inhibition is -64.6% (active). As for `COc1ccc(OCC(=O)Nc2cccc(C(=O)OCc3cc(=O)n4nc(C)sc4n3)c2)cc1`, the activity change, negative = inhibition is 47.5%.

With `N#Cc1ccc(CSc2nnc(-c3ccccn3)n2-c2ccc(Cl)cc2)cc1`, the activity change, negative = inhibition is -9.16%.

On to `Cc1cccc(NC(=O)c2nc(S(=O)(=O)Cc3ccccc3)ncc2Cl)c1`, for which the activity change, negative = inhibition was -100% (active). Consider `COc1cccc(CNc2nc(NCc3ccccc3OC)nc3ccsc23)c1`, for which the activity change, negative = inhibition is -90.2% (active). Under `CCn1c(C(=O)Nc2cc(Cl)ccc2C)cc2sc(Cl)cc21` stands -25.2%; under `CC(=NNC(N)=O)c1ccc(Cl)c(-n2cccc2)c1`, 25.6%. The value for `CCCOc1ccc(N2CC(C(=O)Nc3ccccn3)CC2=O)cc1` (stereo not given) was 6.17%; that for `Cc1ccccc1NCC(=O)N/N=C\c1ccc([N+](=O)[O-])s1` was -78.2% (active); that for `CCn1cc2nc(SCc3cccc(F)c3)n(CCc3ccccc3)c(=O)c2n1` was -35.3%. Under `C=CCOC(=O)C1=C(C)NC(C)=C(C(=O)OCC=C)C1c1cccs1` stands -12.1%; under `Cc1ccc(Cn2cc(CCC(=O)NCc3ccc(OC(C)C)cc3)c3ccccc32)cc1`, 4.19%; under `O=C(CSc1ccccc1F)NC1CCS(=O)(=O)C1` (stereo not given), -105% (active). With `CCCC(NCC(=O)Nc1ccccc1C(=O)NC1CC1)c1ccccc1` (stereo not given), the activity change, negative = inhibition is -16.1%. In the case of `O=C1CCCCN1CCCC(=O)N1CCCC(Nc2ccc(F)cc2)C1` (stereo not given), the activity change, negative = inhibition was 4.92%. The value for `Cn1c(Cc2cccc3ccccc23)nnc1SCC(=O)N1CCN(c2cccc(Cl)c2)CC1` was -71.4% (active); that for `COc1ccc(N2C(=O)CSC23C(=O)N(Cc2cccc(F)c2)c2ccccc23)cc1Cl` (stereo not given) was -38.5%. For the compound `CC1CCCC(C)N1C(=O)CN1CCN(c2nc(-c3ccc(F)cc3)cs2)CC1` (stereo not given), the activity change, negative = inhibition is -63.2% (active). Under `COC(=O)[C@]12C[C@H](CC(=O)NCCC(C)C)C(=O)N(CCc3ccc(OC)c(OC)c3)C1=C[C@H](C(C)(C)C)O[C@@H]2C` stands 13.1%; under `CCOc1ccc(CNCCSc2nnnn2C)cc1`, -12.8%. The value for `CCCN1CCN(CCCNC(=O)c2ccc3nc(Cc4ccccc4)oc3c2)CC1` was 8.36%; that for `COc1ccc(C(=O)c2oc3ccccc3c2NC(=O)COc2cccc(C)c2)cc1` was 9.86%. As to `CSc1ncnc2c1ncn2CC(=O)C1CCC2C3CCC4=CC(=O)CCC4(C)C3CCC12C` (stereo not given), the activity change, negative = inhibition was -83% (active). The value for `COc1ccccc1Nc1nc(N)nc(N)c1S(=O)(=O)c1ccccc1` was 21.5%. In the case of `CCCNC(=O)c1ccc2c(c1)ncn2-c1ccc(C)cc1C`, the activity change, negative = inhibition is -6.25%.

`CCCCOc1ccc(CNC(=O)c2ccc3c(c2)N(C)C(=O)C2CCCCN32)cc1` (stereo not given): the activity change, negative = inhibition is 25.7%.

On to `CC(C)Nc1nnc(SCC(=O)/C=C2\N(C)c3ccccc3C2(C)C)s1`, for which the activity change, negative = inhibition was -65.1% (active).

As to `CCn1cc2nc(SCc3ccccc3Cl)n(CCc3ccccc3)c(=O)c2n1`, the activity change, negative = inhibition is -14.7%.

Turning to `Cc1ccc(NC(=O)CSc2nc3c([nH]c4ccccc43)c(=O)n2-c2ccccc2)cc1Cl`, the activity change, negative = inhibition was -24%. For the compound `CC(C)(c1ccccc1)c1ccc(OCCN)cc1`, the activity change, negative = inhibition is -107% (active). Under `O=C(CN1CCN(c2ccccc2O)CC1)NC(=O)NCc1ccccc1` stands -4.33%. The value for `Cc1onc(-c2ccccc2Cl)c1C(=O)N(Cc1ccc(N(C)C)cc1)C(C)C` was -25.9%. Consider `O=C1CCCN1CCCNC(=S)Nc1ccc(F)c(Cl)c1`, for which the activity change, negative = inhibition is -22.1%. Under `COc1ccc(/C=C/C(=O)c2ccc(NS(=O)(=O)c3ccc(C)cc3)cc2)cc1O` stands -96.5% (active); under `CCOC(=O)c1cc(-c2ccccc2)n(-c2cccc(C(=O)Nc3cc(OC)cc(OC)c3)c2)c1C`, 0%. The value for `CCCCSc1ncnc2c1sc1nc(N3CCOCC3)c3c(c12)CCCC3` was 1.23%; that for `COc1ccc(-c2onc(C)c2C)cc1S(=O)(=O)NCC1CCN(Cc2cccc(F)c2)CC1` was 0%; that for `Cc1cccc(OCCCC(=O)Nc2sc3c(c2C(N)=O)CCC(C)C3)c1` (stereo not given) was -6.01%.

With `CN(c1ccccc1)c1ccc([N+](=O)[O-])c2nonc12`, the activity change, negative = inhibition is -75% (active). Under `COc1ccc2c(c1)c(=O)c(S(=O)(=O)c1ccc(F)cc1)cn2CC(=O)Nc1ccc(C)cc1C` stands -7.71%; under `Cc1ccc(-c2noc(CCC(=O)Nc3ccccc3N3CCN(C)CC3)n2)cc1`, -68.8% (active); under `CC(C)OP(=O)(OC(C)C)C(Nc1ccccc1)c1cccc([N+](=O)[O-])c1` (stereo not given), -30.9%. Under `COC(=O)c1nc2n(n1)C(c1ccc([N+](=O)[O-])cc1)C(C(=O)Nc1ccc(Cl)cc1)=C(C)N2` (stereo not given) stands 5.33%; under `COc1ccc(-c2nc3ccccc3o2)cc1NC(=O)c1cc([N+](=O)[O-])ccc1N1CCOCC1`, 17.1%; under `COC(=O)c1ccc(COC(=O)CNC(=O)c2cccc(OC)c2)o1`, -25.9%. Under `CCOc1ccc(N(CC)C(=O)C2CCN(S(=O)(=O)c3cccc4nonc34)CC2)cc1` stands -9.41%; under `COC(=O)[C@H](CCSC)NC(=O)Nc1ccc(OC)cc1`, 10.5%; under `O=C(CSc1nnc(CNC(=O)c2ccccc2)n1-c1ccc(F)cc1)Nc1ccccc1F`, -5.45%. With `COc1cccc(CNC(=O)Cn2ncn3c(cc4ccccc43)c2=O)c1`, the activity change, negative = inhibition is 44.2%.

For the compound `CC(=O)N1CCCc2cc(S(=O)(=O)N3CCCC(C(=O)N4CCN(c5cccc(Cl)c5)CC4)C3)ccc21` (stereo not given), the activity change, negative = inhibition is -72.9% (active) and -95.8% (active). The value for `COc1ccc(CC(=O)Nc2ccc(-c3nnc(-c4ccc(C)cc4)o3)cc2)cc1` was -63.2% (active); that for `COC(=O)Cc1nnn2c1[C@H](C)[C@H](c1ccccc1[N+](=O)[O-])OCC2` was -4.47%. Under `Cc1nc2ccccc2nc(=O)c1NNc1ccc([N+](=O)[O-])cc1` stands 4.07%. Regarding `COC(=O)CC1Oc2ccccc2-n2cc(-c3ccccc3)nc21` (stereo not given), the activity change, negative = inhibition is -14.2%.

In the case of `CCc1ccc(C2=CC(=O)CC(C)(C)C2=O)cc1`, the activity change, negative = inhibition was -23%. The value for `COc1cc(NC(=O)C2CC(c3ccccc3O)=NO2)c(OC)cc1Cl` (stereo not given) was 0.764%; that for `CCSc1ncc(Cl)c(C(=O)Nc2c(C(=O)c3ccccc3)oc3ccccc23)n1` was 12.8%.

With `CCCCC[C@H](C)N1C[C@@H](COCc2ccccc2)Oc2cc(N3CC[C@@H](N(C)C)C3)ccc2S1(=O)=O`, the activity change, negative = inhibition was -94.8% (active). The value for `CC(C)CCn1c(=O)c2c(nc3n2CCCN3Cc2ccccc2)n(C)c1=O` was -22.4%; that for `CC(=O)Nc1ccc(S(=O)(=O)NCC2CCC(C(=O)NCCc3ccccc3)CC2)cc1` (stereo not given) was 0% and -12.6%. Under `CCNC(=O)COC(=O)CCNC(=O)c1cccc(C)c1` stands -28.9%. Consider `COc1cc(Cl)c(C)cc1NC(=O)CSc1nnc(CN2CCCC2)o1`, for which the activity change, negative = inhibition was -9.81%. Under `Cc1nn(-c2ccccc2)c(C)c1NC(=O)COC(=O)c1cc(Cl)ccc1O` stands 9.57%; under `Cc1ccc(-n2c(=O)c3cccnc3n2CC(=O)NCc2ccc(F)cc2)cc1C`, -0.36%. Under `Fc1ccc(CSc2nnc(-c3cc4c(s3)-c3ccccc3CC4)o2)cc1` stands 20.4%; under `CCC(Sc1nc2n[nH]c(C)c2c(=N)n1-c1ccccc1Cl)C(=O)N(CC)CC` (stereo not given), 10.8%.
